Results on 23 compounds are retold here after PubChem BioAssay (NCI).

Molecules are shown by their SMILES. Compounds without any hit were thinned out: in the full panel of roughly 79,000, 15% have a hit. Values without a mark were called inactive. Active and inactive are the calls of the source. Cut-off read from the data, not from the text of the source: active = growth inhibition above about 70%; inactive = the rest.

A short description of this experiment: NCI Yeast Anticancer Drug Screen. Data for the mlh1 rad18 strain (AID 175). The following applies: S. cerevisiae mlh1 rad18 strain growth inhibition; at 50.0 µM; stronger effect = higher value. A digest of the protocol: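 A repair-deficient yeast strain is exposed to test compound, and growth is scored relative to vehicle-treated controls.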
In the case of `CC(=O)/C=C(O)/C=C/c1ccccc1`, the growth inhibition was 12.9%.
The same measure for `C1CCCNCCNCCNCC1`: 19.1%.
The same measure for `O=NNc1ccnc(-c2cc(NN=O)ccn2)c1`: 34%.
As for `CCC1(C(Cl)(Cl)Cl)C=CC(=O)C=C1`, the figure is -21.1%; as for `CCCCCCc1cc(C(=O)N/N=C/c2ccccc2O)c2ccccc2n1`, -2.95%; as for `Cc1ccc(CNC(=O)Nc2cccc(Cl)c2)cc1C`, 5.35%.
With `O=C(O)CCC(=O)c1ccc2c3c1CCCC3CC2` (stereo not drawn), the growth inhibition was 70.7% (active).
As for `CCOC(=O)C1=CC(C)(C(=O)OCC)Nc2c(nc(SC)n(C)c2=O)N1` (stereo not drawn), the figure is 14.2%.
The same measure for `COc1ccc(C(C)c2cc3c(cc2OC)OCO3)cc1` (stereo not drawn): 10.9%.
The same measure for `COc1ccccc1/C=C1/Sc2scc(CC(=O)Nc3ccccc3)[n+]2C1=O`: 24.8%; for `NC(=O)C(=O)NNC(=O)Nc1ccc(Cl)cc1`: 20.8%; for `COc1ccc(N2C(=O)C3CC(c4ccc(Br)cc4)c4c([nH]c5ccccc45)C3C2=O)cc1` (stereo not drawn): -4.95%.
With `O=N[O-].O=N[O-].[Co].[NH-]CC[N-]CC[N-]CC[NH-]`, the growth inhibition is 11%.
As for `COc1cccc2c1oc(=O)c1ccccc12`, the figure is -5.85%.
The same measure for `O=C1[C@H]2ON(c3ccccc3)C(c3ccc(Cl)cc3)[C@H]2C(=O)N1c1ccc(Cc2ccc(N3C(=O)[C@@H]4ON(c5ccccc5)C(c5ccc(Cl)cc5)[C@@H]4C3=O)cc2)cc1` (stereo partly drawn): 7.6%.
As for `Cc1ccc(C(=O)C2CC2c2ccccc2)cc1` (stereo not drawn), the figure is -7%; as for `Cc1cc(Cl)c(C)c(C)c1O`, 21.4%; as for `COC(=O)/C(=N\NC(N)=O)C(C#N)c1ccccc1` (stereo not drawn), -4.8%.
With `CC(=O)NC1C(=O)N(c2ccccc2)N=C1C` (stereo not drawn), the growth inhibition is 9.85%.
As for `C/C(=N\NC(N)=S)c1ccc(/C(C)=N/NC(N)=S)cc1`, the figure is -19.6%; as for `Nc1c(-c2nc3ccccc3[nH]2)sc(=S)n1-c1ccc(Cl)cc1`, -6.5%; as for `COc1cccc(/C(C=O)=C(\Cl)c2ccc(OC)c(OC)c2)c1`, -8.3%.
As for `CCCCC1(CCO)C(=O)N=C(N)NC1=O` (stereo not drawn), the figure is -15.8%.
